Ten compounds from PubChem BioAssay (NCATS) can be followed below.

The structures appear in SMILES notation. “And” between values parts separate entries of the source, which are not always exact repeats. Identical values can stand only once. Unmarked numbers belong to inactive results. Inconclusive results are not listed. The source made the active and inactive calls. Unless noted, the call rests on the fitted dose curve; in most records, active means well fitted curve in the direction sought with a large enough effect; inconclusive means small, poorly fitted or top-dose-only effect, or another doubt; inactive means no such curve, though single readings can be large; an effect the other way counts as inactive or inconclusive. *1 amine or outer side, *2 acyl side, *3 side chain or, on linkers, in order; H or OH if unused. Where a SMILES comes first, the peptide text is derived from it. Bridges are numbered along the chain shown (N, C = ends). Roman numbers before positions name the chains, in order. [ ]: non-standard residue; d: D form. ξ: configuration not given here. Actinocin(9to1) = Cc1c2oc3c(C)ccc(C(=O)[*:1])c3nc-2c(C(=O)[*:2])c(N)c1=O; ξNMeV = CNC(C(=O)O)C(C)C; ξV = CC(C)C(N)C(=O)O; Sar = CNCC(=O)O

The nature of test [1]: qHTS assay for small molecule agonists of the antioxidant response element (ARE) signaling pathway (AID 651741; active means well fitted activation curve with a large enough effect in the signal ratio; the % refers to the signal ratio; further: potency means the concentration at half of the fitted maximal effect; on activation: % of control where 0% means no effect). A digest of the protocol:
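Seeding 2,000 ARE-bla HepG2 cells per well preceded a 5 h incubation at 37 C/5% CO2 and a 16 h compound exposure at 37 C. Beta-lactamase reporter activity was then quantified by fluorescence after 2 h with LiveBLAzer B/G FRET substrate.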

Test [2] in a line: qHTS assay for small molecule activators of the p53 signaling pathway (AID 651743; active means well fitted activation curve with a large enough effect in the signal ratio, not every such curve was filed as active; the % refers to the signal ratio; further: series mostly up to about 92 µM; % of control where 0% means no effect). The conditions noted are these: HCT-116 p53RE-bla, beta-lactamase FRET ratio, 16 h; activation: stronger effect = higher value. A digest of the protocol:
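Screen for p53 pathway agonists uses stably transfected p53RE-bla HCT-116 cells, 4,000 per well, treated 16 h at 37 C with compounds in DMSO.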
(In general: In qHTS, concentration-response curves come from the screen itself.)

For test [3], the target named is Tumor necrosis factor (Homo sapiens) (UniProt P01375). The test can be described thus: qHTS assay to identify small molecules that stimulate Tumor Necrosis Factor-alpha (TNF-alpha) secretion (AID 651757; active means well fitted curve in the direction sought with a large enough effect in the signal ratio; the % refers to the signal ratio; further: 0% is about no effect). The essentials:
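Secreted TNF-alpha from compound-treated THP-1 cells (17 hrs, 37 C) was quantified with a homogeneous time-resolved fluorescence antibody assay.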

The nature of test [4]: qHTS assay for environmental chemicals that activate the Aryl hydrocarbon Receptor (AhR) signaling pathway (AID 651777). Further: % of control where 0% means no effect; nearly all actives have a fitted effect of over 15% in size. The conditions noted are these: 1A2-DRE human hepatoma cells, luciferase, 24 h; stronger effect = higher value. The essentials:
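Human hepatoma 1A2-DRE cells, stably carrying a dioxin response element and CYP1A2 promoter driving luciferase, were exposed to compounds for 24 hr at 37 C and 5% CO2. Luciferase signal was then read after 30 min One-Glo at room temperature.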

In test [5] the target is Peroxisome proliferator-activated receptor alpha (Homo sapiens) (UniProt Q07869). The test can be described thus: qHTS assay for small molecule agonists of the peroxisome proliferator-activated receptor alpha (PPARalpha) signaling pathway (AID 651778). Further: % of control where 0% means no effect. Conditions: PathHunter PPARalpha complementation, chemiluminescence, 6 h; max response: stronger effect = higher value. A digest of the protocol:
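Chemiluminescence from complemented enzyme reported PPARalpha activation in cells after 6 hr of compound treatment at 37 C. The detection reagent was incubated for 60 min at room temperature, and compounds were scored as agonists.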

Test [6] concerns the target Nuclear receptor ROR-gamma (Homo sapiens) (UniProt P51449). The test can be described thus: qHTS assay for small molecule antagonists of the retinoid-related orphan receptor gamma (ROR-gamma) signaling pathway (AID 651802). Further: series mostly up to about 92 µM; on the % scale 0 is the no-effect control and ±100 the full control effect; nearly all actives have a fitted effect of over 60% in size. A digest of the protocol:
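Antagonism is scored as a fall in luminescence from a RORE-luciferase reporter in CHO cells expressing ROR under a TET-inducible promoter, measured 16hr after doxycycline induction in the presence of compound.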

The nature of test [7]: qHTS assay for small molecule agonists of the antioxidant response element (ARE) signaling pathway measured by Nrf2-dependant transcriptional activity (AID 720636; active means well fitted curve in the direction sought with a large enough effect in the repeat runs; an effect the other way counts as inactive or inconclusive; further: % of control where 0% means no effect). The essentials: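 ARE-luc HepG2 cells carrying an Nrf2-responsive luciferase reporter were plated in medium with 1% dialyzed FBS, left 6 hr at 37 C to attach, then exposed to compound for 16 hr. Luciferase luminescence was read after ONE-Glo addition.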

Test [8] is described as follows: qHTS assay for small molecule antagonists of the retinoid-related orphan receptor gamma (ROR-gamma) signaling pathway - cell viability counter screen (AID 720652; active means well fitted curve in the direction sought with a large enough effect in the repeat runs; an effect the other way counts as inactive or inconclusive;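 further: series mostly up to about 92 µM; compound exposure lasted 16 hr before ATP read; on the % scale 0 is the no-effect control and ±100 the full control effect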). A digest of the protocol: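 Cytotoxicity is quantified via intracellular ATP (CellTiter-Glo luminescence) in doxycycline-induced CHO ROR response element-luciferase reporter cells treated with compound for 16 hr at 37 C, 5% CO2.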

A short description of test [9]: qHTS assay for small molecule agonists of the antioxidant response element (ARE) signaling pathway measured by Nrf2-dependant transcriptional activity - cell viability counter screen (AID 720653; active means well fitted curve in the direction sought with a large enough effect in the repeat runs; an effect the other way counts as inactive or inconclusive; further: on the % scale 0 is the no-effect control and ±100 the full control effect). The conditions noted are these: ARE-bla HepG2 viability, CellTiter-Glo ATP luminescence, 16 h; stronger effect = lower value. A digest of the protocol: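 Cytotoxicity counter screen: intracellular ATP quantified by CellTiter-Glo luminescence in the same ARE-bla HepG2 plates, after 16 h compound exposure and a 2 h beta-lactamase substrate step.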

The target in test [10] is Tyrosine-protein kinase Yes (Homo sapiens) (UniProt P07947). Nature of the test: qHTS for small molecule inhibitors of Yes1 kinase: Primary Screen (AID 686947).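 Further: plate controls were DMSO with enzyme for no effect and no-enzyme DMSO wells for full effect; nearly all actives have a fitted effect of over 60% in size.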 The essentials: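 ADP-Glo luminescence readout; final 4 nM Yes1, 0.1 mM ATP, 0.3 mg/mL poly(E4Y), Tris pH 7.5, MgCl2, DTT, Brij-35. 20 min compound preincubation, 60 min reaction at RT. Normalized to DMSO wells with and without enzyme.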
Chain of Tyrosine-protein kinase Yes (Homo sapiens) (P07947 whole entry, looked up): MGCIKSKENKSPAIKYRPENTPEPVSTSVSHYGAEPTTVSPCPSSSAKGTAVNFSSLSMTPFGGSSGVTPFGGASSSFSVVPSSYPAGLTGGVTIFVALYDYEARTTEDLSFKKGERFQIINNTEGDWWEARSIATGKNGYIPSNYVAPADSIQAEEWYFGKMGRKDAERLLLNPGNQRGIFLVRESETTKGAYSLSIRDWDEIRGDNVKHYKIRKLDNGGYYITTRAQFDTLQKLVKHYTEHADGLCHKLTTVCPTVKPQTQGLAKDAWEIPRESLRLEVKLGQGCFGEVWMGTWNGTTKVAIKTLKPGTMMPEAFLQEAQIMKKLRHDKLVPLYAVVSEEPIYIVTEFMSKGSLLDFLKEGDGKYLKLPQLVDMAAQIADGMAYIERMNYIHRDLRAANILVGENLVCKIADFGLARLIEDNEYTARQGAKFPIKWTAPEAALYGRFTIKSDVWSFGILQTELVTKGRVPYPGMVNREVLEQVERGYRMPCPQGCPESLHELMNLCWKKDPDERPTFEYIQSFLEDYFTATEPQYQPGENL

Test [11] concerns the target Arylsulfatase A (Homo sapiens) (UniProt P15289). Nature of the test: qHTS screen for enhancers of Arylsulfatase A (ASA1): LOPAC Validation Assay (AID 720538). Further: 0% is about no effect. A digest of the protocol: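 SV40-transformed fibroblasts from an MLD patient (ASA-I179S) were treated with compound for 48 h at 37 C. They were then lysed with 0.5 mM pNCS substrate (final) for 14 h at room temperature and stopped with NaOH; signal read by fluorescence (Ex 525/Em 598 nm), with increase denoting enhanced activity.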

Test [12] can be described thus: qHTS for compounds that reverse cellular toxicity of Amyloid beta (A-beta) peptide in yeast: LOPAC Validation Assay (AID 720559).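 Further: plate controls were DMSO for no effect and equimolar ferric chloride plus clioquinol rescue for full effect.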 A digest of the protocol: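 Yeast expressing toxic A-beta grown with pinned compounds at 30 C for 48 hr. Growth measured as absorbance at 600 nm; data normalized to DMSO and to an equimolar FeCl3/clioquinol mixture as positive control.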

Test [13] is described as follows: qHTS for Activators of Parkin Expression: LOPAC Validation Assay (NLuc Reporter) (AID 720572;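 further: 0% = DMSO and 100% = positive control compound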). The essentials:
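Parkin promoter-driven FLuc/NLuc neuronal reporter cells; 24 h plating, 7-pt dose response, 24 h at 37 C/5% CO2; FLuc then NanoLuc reagent, 10 min each, luminescence; DMSO/positive control normalized.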

Test [14] concerns the target T1, Hexokinase-4 (Homo sapiens) + Glucokinase regulatory protein (Homo sapiens) (UniProt P35557+Q14397). Nature of the test: qHTS assay for inhibitors of recombinant human GCK-GKRP interaction: ADP-Glo assay (AID 743206).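 Further: plate controls were DMSO plus enzyme for no effect and no enzyme for full effect.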 The essentials:
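GST-GCK and FLAG-GKRP (15 nM each in the dispensed mix, with 2 uM S6P) react with 0.4 mM ATP and 5 mM glucose (final) in Hepes pH 7.6 for 60 min at room temperature. ADP is measured by ADP-Glo luminescence.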

Test [15] concerns the target T1, Hexokinase-4 (Homo sapiens) + Glucokinase regulatory protein (Homo sapiens). The test can be described thus: qHTS assay for inhibitors of recombinant human GCK-GKRP interaction: HTRF assay (AID 743207).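 Further: 0% = DMSO with GCK present and -100% = DMSO wells lacking GCK.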 The essentials:
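HTRF binding of 5 nM GST-GCK and 5 nM FLAG-GKRP with 2 uM S6P in pH 7.1 Hepes buffer (MgCl2, KCl, DTT, Tween 20, BSA). Anti-FLAG XL665 and anti-GST donor added, 60 min at room temperature; 665/615 nm read, normalized to with- and without-GCK controls.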

Test [16] can be described thus: Cell Proliferation Assay against the TMD8 Cell Line (Caspase readout at 8 hrs) (AID 651713). Further: potency means the concentration at half of the fitted maximal effect. The essentials: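 Percent activity derived from Caspase-Glo signal, DMSO set to 0% and bortezomib (9.2 uM final) to 100%. TMD8 cells were exposed to compound for 8 h in RPMI with 5% FBS.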
The nature of test [17]: qHTS assay for small molecule activators of the nuclear factor-kappa B (NF-kB) signaling pathway (AID 651749; active means well fitted activation curve with a large enough effect in the signal ratio; the % refers to the signal ratio; further: series mostly up to about 77 µM; % of control where 0% means no effect). Conditions: NF-kB-bla ME-180 cells, beta-lactamase FRET ratio, 16 h; stronger effect = higher value. A digest of the protocol: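 Stably transfected ME-180 line; NF-kB response element upstream of beta-lactamase. Treatment: compound or DMSO, 16 hr. Detection: fluorescent FRET substrate.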

The nature of test [18]: qHTS assay for small molecule disruptors of the mitochondrial membrane potential - 1 hr assay (AID 651754; calls by dose curve; further: on the % scale 0 is the no-effect control and ±100 the full control effect; nearly all actives have a fitted effect of over 35% in size). A digest of the protocol:
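Steps: seed HepG2 cells and let attach overnight; pin-transfer compound or vehicle; incubate 1 hr at 37C; add Mito-MPS dye for 30 min; read two-channel fluorescence for monomer and aggregate forms.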

Test [19] is described as follows: qHTS assay for small molecule disruptors of the mitochondrial membrane potential - 5 hr assay (AID 651755; calls by dose curve; further: on the % scale 0 is the no-effect control and ±100 the full control effect; nearly all actives have a fitted effect of over 40% in size). The essentials: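 HepG2, 2,000 cells/well, overnight attach; cpd or DMSO 5 hr, 37C/5% CO2; Mito-MPS 30 min 37C; fluor 490/535 + 540/590 nm.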
Test [20] can be described thus: qHTS assay to identify small molecules that stimulate interleukin-8 (IL-8) secretion (AID 651758; active means well fitted activation curve with a large enough effect in the signal ratio; the % refers to the signal ratio; further: 0% is about no effect). The essentials:
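Secreted IL-8 measured by TR-FRET sandwich (cryptate and XL665 antibodies) from THP-1 cells exposed to compound overnight (16 hrs, 37 C).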

Chain of Nuclear receptor ROR-gamma (Homo sapiens) (P51449 whole entry, looked up): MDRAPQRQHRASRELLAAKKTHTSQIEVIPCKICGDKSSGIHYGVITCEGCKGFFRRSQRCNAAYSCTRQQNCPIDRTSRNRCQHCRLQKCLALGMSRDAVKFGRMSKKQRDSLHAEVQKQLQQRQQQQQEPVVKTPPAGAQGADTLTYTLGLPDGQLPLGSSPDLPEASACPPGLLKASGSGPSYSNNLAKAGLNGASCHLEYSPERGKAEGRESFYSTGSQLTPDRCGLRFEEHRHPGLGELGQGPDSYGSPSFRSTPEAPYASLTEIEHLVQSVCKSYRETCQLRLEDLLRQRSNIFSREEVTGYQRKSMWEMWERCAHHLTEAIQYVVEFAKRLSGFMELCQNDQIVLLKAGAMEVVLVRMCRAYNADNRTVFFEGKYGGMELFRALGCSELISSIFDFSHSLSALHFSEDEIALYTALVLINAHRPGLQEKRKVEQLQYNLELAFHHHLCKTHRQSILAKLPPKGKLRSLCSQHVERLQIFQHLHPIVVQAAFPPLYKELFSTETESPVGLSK
Chain of Peroxisome proliferator-activated receptor alpha (Homo sapiens) (Q07869 whole entry, looked up): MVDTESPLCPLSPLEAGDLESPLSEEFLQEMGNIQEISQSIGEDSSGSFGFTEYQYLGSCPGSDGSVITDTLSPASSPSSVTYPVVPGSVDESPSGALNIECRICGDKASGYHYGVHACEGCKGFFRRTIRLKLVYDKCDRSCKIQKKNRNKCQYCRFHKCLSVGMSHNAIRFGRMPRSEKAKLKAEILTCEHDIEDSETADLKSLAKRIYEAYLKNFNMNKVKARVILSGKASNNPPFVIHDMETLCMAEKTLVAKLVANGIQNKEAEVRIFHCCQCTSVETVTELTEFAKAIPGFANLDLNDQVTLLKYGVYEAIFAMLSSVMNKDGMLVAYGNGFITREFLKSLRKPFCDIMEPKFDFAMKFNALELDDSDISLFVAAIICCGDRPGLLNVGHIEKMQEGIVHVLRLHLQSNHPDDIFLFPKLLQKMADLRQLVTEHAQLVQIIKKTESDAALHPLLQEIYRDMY
Chain of Tumor necrosis factor (Homo sapiens) (P01375 whole entry, looked up): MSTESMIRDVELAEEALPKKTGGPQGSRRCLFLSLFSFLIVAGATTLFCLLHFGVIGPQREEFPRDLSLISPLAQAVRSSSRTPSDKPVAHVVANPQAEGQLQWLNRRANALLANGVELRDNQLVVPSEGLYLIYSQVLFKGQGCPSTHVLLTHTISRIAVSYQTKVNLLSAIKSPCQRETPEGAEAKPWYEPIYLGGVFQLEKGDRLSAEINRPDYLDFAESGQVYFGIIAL
T1 sequence (P35557 whole entry, looked up): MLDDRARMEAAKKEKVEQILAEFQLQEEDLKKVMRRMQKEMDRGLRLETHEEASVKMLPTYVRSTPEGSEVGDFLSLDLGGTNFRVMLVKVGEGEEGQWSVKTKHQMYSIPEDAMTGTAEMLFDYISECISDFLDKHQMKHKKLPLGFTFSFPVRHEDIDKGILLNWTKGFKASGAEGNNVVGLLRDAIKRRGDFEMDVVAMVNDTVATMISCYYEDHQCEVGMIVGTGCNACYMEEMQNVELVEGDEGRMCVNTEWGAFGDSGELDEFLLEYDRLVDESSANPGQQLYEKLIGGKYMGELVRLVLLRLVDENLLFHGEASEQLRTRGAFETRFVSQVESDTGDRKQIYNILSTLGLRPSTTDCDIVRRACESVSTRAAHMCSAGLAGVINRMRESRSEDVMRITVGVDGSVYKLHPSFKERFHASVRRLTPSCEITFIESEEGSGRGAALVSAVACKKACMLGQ
T1 sequence (Q14397 whole entry, looked up): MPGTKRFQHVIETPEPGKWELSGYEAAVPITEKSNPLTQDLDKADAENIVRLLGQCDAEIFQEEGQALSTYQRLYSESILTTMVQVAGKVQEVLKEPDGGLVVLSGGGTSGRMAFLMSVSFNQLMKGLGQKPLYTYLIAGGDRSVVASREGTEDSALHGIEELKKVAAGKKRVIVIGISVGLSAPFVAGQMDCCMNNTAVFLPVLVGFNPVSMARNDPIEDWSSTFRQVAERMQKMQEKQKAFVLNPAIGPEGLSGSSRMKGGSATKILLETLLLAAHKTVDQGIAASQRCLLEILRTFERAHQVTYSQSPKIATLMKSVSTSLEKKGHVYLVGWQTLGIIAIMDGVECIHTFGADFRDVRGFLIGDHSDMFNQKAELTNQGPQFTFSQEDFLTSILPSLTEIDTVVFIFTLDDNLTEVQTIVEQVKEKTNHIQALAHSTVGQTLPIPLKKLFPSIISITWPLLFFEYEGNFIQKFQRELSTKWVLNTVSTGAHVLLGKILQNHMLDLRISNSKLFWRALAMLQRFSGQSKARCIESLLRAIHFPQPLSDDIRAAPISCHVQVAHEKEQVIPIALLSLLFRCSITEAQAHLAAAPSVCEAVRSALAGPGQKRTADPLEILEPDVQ
Chain of Arylsulfatase A (Homo sapiens) (P15289 whole entry, looked up): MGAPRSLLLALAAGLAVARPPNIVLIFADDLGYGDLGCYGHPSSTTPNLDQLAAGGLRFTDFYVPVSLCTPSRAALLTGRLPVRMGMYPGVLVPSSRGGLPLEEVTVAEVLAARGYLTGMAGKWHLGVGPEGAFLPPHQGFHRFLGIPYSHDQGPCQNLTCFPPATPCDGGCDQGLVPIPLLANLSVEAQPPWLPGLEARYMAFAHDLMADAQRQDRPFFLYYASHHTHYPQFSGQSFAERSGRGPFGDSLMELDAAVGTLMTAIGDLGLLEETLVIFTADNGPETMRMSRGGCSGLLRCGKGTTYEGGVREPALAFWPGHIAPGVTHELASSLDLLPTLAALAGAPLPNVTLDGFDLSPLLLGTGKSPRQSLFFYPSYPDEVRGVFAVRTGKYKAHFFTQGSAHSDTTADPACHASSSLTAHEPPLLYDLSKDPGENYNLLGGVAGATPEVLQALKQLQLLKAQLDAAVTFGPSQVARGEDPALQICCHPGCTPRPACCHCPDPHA

As for `CCCCCCCC(=O)O`, the Potency entry in [1] was “inactive”. In addition, the activation in test [2] was -2.15% and 0.705%; in test [4], 0.292% and -0.546%. Moreover, the call in test [3], in [6], in [7] and in test [8] was inactive. Moreover, the max response was -0.533% and 5% in test [5]; 3.78% and 1.59% in [9].
For `Cc1c2oc3c(C)ccc(C(=O)N[C@@H]4C(=O)NC(C(C)C)C(=O)N5CCC[C@H]5C(=O)N(C)CC(=O)N(C)C(C(C)C)C(=O)O[C@@H]4C)c3nc-2c(C(=O)N[C@@H]2C(=O)NC(C(C)C)C(=O)N3CCC[C@H]3C(=O)N(C)CC(=O)N(C)C(C(C)C)C(=O)O[C@@H]2C)c(N)c1=O` (some centres undefined) (I: T[ξV]P[Sar][ξNMeV] / II: T[ξV]P[Sar][ξNMeV]; ester I:1-I:C, II:1-II:C; linker I:N-II:N via Actinocin(9to1)), in [10], the Potency result is “inactive”.
The same measure, in the same setting: for `CNC1CCN(C(Cc2cccc(-c3ccncc3)c2)C(=O)c2sc3c(F)ccc(F)c3c2Cl)CC1` (centres undefined) the value was “inactive”.
On to `CC1(C)C(C=C(Cl)Cl)C1C(=O)OCc1cccc(Oc2ccccc2)c1` (centres undefined), for which the activation in test [2] was -1.26% [middle of 4 runs]; in test [4], -0.92% and -0.145% and 0.247%. In addition, the max response in test [5] is -0.904% [middle of 4 runs]; in [9] it was -3.1% [middle of 4 runs]. For the same compound, the call in test [7] was inactive.
For the compound `CN1Cc2c(N)cccc2C(c2ccccc2)C1` (centres undefined), the outcome in test [11], in [12], in test [13], in test [14] and in [15] was inactive.
On to `CCOc1cc2ncc(C#N)c(Nc3ccc(OCc4ccccn4)c(Cl)c3)c2cc1NC(=O)/C=C/CN(C)C`, for which the Potency in test [16] was 23.5 µM (active).
With `CC1=C2[C@@H]([C@H](C)CC[C@H]2/C=C(\C)C(=O)O)[C@H](O)C1`, the Potency entry in test [1] and in test [20] was “inactive” each time. The activation in [2] is -3.64%; in test [17], -0.741%; in test [4], 1.08%. Moreover, the compound was called inactive in [18], in [19], in [3], in test [6], in test [7] and in test [8]. In addition, the max response in test [5] was -2.98%; in [9] it was -8.96%.
As for `CCCCCCCCCCCCCCCCCCOP(=O)([O-])OC1CC[N+](C)(C)CC1`, the Potency result in test [16] and in [10] was “inactive” each time.
For the compound `CCCCC(CC)COC(=O)CC(C(=O)OCC(CC)CCCC)S(=O)(=O)O` (centres undefined), the Potency in [1] was 43.3 µM (active). In addition, the activation in test [2] is 1.7%; in test [17], -3.42%; in [4] it was 0.833%. Moreover, in test [7], the outcome was inactive. Also, in test [9], the max response is -6.73%.
With `CC[C@@H](C(=O)O)C1CC[C@H](C)C([C@@H](C)[C@H](O)[C@H](C)C(=O)[C@H](CC)C2O[C@]3(C=C[C@@H](O)[C@]4(CC[C@@](C)(C5CC[C@](O)(CC)[C@H](C)O5)O4)O3)[C@H](C)C[C@@H]2C)O1` (some centres undefined), the Potency entry in [10] is “inactive”.
